Measured values: PubChem BioAssay
Activity calls are given as the source filed them. Unless noted, no rule for the calls is given here.

Experiments:
[1] = anti-His antibody binders, primary screen, artefact control for SMM control protein annotation, biochemical, small-molecule microarray, 635 nm fluorescence (AID 1128); conditions: anti-His Alexa647 antibody binding, higher = more signal;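 also: score merges feature fluorescence with signal-to-noise for each printed compound spot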
[2] = test system: Human papillomavirus type 1a E7 protein (residues 1-88); test: HPV1a E7 small-molecule binders, primary screen, biochemical, small-molecule microarray, residues 1-88, 635 nm (AID 1129); conditions: small-molecule microarray binding, fluorescence 635 nm; higher = more signal
[3] = biological target: Focal adhesion kinase 1 (Homo sapiens) (UniProt Q05397); test: small-molecule microarray binders of FAK, primary screen, biochemical, 635/667 nm fluorescence, BSA, DTT (AID 1130); conditions: PTK2 binding, 635 nm fluorescence, higher = more signal;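 also: composite of spot emission at 667 nm and signal to noise over triplicate slides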
Focal adhesion kinase 1 (Homo sapiens), sequence (Q05397 whole entry, looked up): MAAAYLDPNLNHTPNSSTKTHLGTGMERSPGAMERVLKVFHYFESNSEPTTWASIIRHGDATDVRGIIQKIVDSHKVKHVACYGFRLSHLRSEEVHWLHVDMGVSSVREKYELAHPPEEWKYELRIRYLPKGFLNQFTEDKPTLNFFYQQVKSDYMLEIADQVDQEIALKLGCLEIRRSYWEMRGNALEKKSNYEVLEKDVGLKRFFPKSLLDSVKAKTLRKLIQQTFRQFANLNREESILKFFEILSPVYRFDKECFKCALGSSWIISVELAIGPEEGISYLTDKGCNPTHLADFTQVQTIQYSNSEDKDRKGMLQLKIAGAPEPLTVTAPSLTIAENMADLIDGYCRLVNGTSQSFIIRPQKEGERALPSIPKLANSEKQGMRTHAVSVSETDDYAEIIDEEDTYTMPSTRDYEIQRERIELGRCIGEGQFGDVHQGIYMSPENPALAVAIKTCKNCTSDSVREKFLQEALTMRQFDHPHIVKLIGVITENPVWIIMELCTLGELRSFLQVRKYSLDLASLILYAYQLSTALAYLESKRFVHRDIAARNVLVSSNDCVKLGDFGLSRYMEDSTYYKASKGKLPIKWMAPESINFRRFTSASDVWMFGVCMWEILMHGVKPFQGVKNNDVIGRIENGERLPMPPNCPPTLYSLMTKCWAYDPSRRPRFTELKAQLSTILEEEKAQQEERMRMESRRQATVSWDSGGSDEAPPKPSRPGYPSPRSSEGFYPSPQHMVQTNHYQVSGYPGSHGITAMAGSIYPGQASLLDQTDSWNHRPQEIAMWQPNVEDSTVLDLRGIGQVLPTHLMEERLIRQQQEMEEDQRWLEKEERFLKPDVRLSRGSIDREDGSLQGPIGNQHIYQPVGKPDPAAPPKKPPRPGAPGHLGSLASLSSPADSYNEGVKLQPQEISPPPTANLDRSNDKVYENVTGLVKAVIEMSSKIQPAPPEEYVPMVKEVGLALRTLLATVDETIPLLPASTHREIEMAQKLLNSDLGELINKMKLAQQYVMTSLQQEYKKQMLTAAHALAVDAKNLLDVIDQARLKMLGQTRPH

[4] = test system: Fibrinogen (Alexa647-labelled); test: fibrinogen binders on compound microarrays, profiling panel, artefact control for SMM control-protein annotation, biochemical, small-molecule microarray, 635/667 nm fluorescence (AID 1131); conditions: fibrinogen-A647 binding fluorescence, higher = more signal;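 also: z-score merges 667 nm fluorescence with per-spot signal-to-noise over triplicate slides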
[5] = biological target: Follistatin (Homo sapiens) (UniProt P19883); test: follistatin binders on small-molecule microarrays, primary screen, biochemical, small-molecule microarray, 635/667 nm fluorescence (AID 1132); conditions: FST binding, 635 nm fluorescence, higher = more signal
Follistatin (Homo sapiens), sequence (P19883 whole entry, looked up): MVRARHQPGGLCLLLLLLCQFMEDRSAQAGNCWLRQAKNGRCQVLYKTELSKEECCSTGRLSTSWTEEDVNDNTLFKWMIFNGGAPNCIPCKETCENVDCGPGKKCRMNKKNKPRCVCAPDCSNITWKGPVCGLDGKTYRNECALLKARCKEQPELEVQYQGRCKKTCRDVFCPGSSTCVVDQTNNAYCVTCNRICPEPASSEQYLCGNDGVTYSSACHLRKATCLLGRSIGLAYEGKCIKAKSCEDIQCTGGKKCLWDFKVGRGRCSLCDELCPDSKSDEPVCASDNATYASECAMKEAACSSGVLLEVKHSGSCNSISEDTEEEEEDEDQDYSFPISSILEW

[6] = biological target: Fibroblast growth factor 2 (Homo sapiens) (UniProt P09038); test: FGF2 binders on small-molecule microarrays, primary screen, biochemical, small-molecule microarray, 635/667 nm fluorescence (AID 1133); conditions: small-molecule microarray binding, FGF2, fluorescence 635/667; higher = more signal
Fibroblast growth factor 2 (Homo sapiens), sequence (P09038 whole entry, looked up): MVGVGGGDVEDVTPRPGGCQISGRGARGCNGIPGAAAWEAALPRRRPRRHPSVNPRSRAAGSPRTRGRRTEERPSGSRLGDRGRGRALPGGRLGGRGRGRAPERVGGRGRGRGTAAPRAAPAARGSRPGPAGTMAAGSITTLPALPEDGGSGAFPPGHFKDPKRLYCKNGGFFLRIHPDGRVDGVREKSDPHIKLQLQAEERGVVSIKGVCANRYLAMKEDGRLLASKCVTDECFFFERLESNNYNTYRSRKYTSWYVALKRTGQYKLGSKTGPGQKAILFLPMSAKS

[7] = mitochondrial membrane potential change in A549 cells, profiling panel, cell-based, JC-1 fluorescence, basal, 24 h, 100 nL (AID 1138); conditions: higher = more signal;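 also: A549 lung adenocarcinoma cells under basal conditions with no added stimulus; test concentration not given here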
Lefty1 = Lefty1 binders on small-molecule microarrays, primary screen, biochemical, small-molecule microarray, 635/667 nm fluorescence (AID 1139); conditions: small-molecule microarray binding, fluorescence 635/667; higher = more signal
[8] = test system: wheat germ agglutinin (Triticum aestivum), Alexa647-labelled; test: wheat germ agglutinin binders on compound microarrays, profiling panel, artefact control for SMM control-protein annotation, biochemical, small-molecule microarray, 635/667 nm fluorescence (AID 1140); conditions: WGA-A647 binding, 635 nm fluorescence, higher = more signal;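 also: score merges 667 nm feature emission with signal to noise over triplicate slides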
[9] = biological target: Luciferin 4-monooxygenase (Photinus pyralis) (UniProt P08659); test: firefly luciferase enzyme inhibitors, primary screen, biochemical, luminescence, purified enzyme, 2006 set (AID 1141); conditions: SteadyGlo luminescence, 30 min, higher = more signal, called active from +8 up or from −8 down;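 also: cell-free assay with purified firefly luciferase at 100 ng per well in PBS; test concentration not given here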
Luciferin 4-monooxygenase (Photinus pyralis), sequence (P08659 whole entry, looked up): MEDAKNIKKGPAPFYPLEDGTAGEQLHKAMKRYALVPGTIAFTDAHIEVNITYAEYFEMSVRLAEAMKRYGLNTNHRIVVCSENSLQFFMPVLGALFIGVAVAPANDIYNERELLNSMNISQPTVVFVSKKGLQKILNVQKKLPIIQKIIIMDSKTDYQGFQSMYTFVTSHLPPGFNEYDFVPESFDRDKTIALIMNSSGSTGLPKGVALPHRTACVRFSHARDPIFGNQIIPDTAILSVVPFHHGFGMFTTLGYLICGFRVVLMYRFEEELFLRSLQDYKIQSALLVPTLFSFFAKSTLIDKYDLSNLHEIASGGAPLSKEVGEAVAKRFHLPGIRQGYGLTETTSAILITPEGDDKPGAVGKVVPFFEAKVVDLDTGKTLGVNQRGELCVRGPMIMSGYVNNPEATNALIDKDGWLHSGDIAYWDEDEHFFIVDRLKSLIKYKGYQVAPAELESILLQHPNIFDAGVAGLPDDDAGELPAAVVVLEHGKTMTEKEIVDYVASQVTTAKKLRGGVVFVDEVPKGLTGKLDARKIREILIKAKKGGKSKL

[10] = test system: Wnt5a (protein binding on small-molecule microarray); test: Wnt5a binders on small-molecule microarray, primary screen, biophysical, 635/667 nm fluorescence (AID 1142); conditions: 635 nm fluorescence, higher = more signal;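 also: fluorescence read at 667 nm with signal to noise per printed feature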
[11] = cell viability in Huh7 cells, primary screen, cytotoxicity control for HCV replication inhibitor project, CellTiter-Glo luminescence, basal, 48 h (AID 1143); conditions: Huh7 HCV replicon, higher = more signal, called active from +8 up or from −8 down;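 also: Huh7 hepatoma cells carrying a hepatitis C replication reporter with no stimulus; test concentration not given here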
[12] = P. aeruginosa biofilm formation inhibitors, primary screen, PAO1 strain, BacTiter-Glo luminescence, LB-PBS (AID 1144); conditions: 12 h, higher = more signal
[13] = CREB reporter modulators without forskolin, primary screen, cell-based, PC12, CRE-LacZ reporter, unstimulated (AID 1145); conditions: no forskolin, luminescence, 4.5 h, higher = more signal, called active from +8 up or from −8 down
[14] = CREB reporter modulators under forskolin, primary screen, cell-based, PC12, CRE-LacZ reporter, forskolin-stimulated (AID 1146); conditions: luminescence, 4.5 h, higher = more signal, called active from +8 up or from −8 down;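 also: PC12 cells with 6xCRE LacZ reporter stimulated by forskolin 10 µM; beta-galactosidase reporter signal reflecting CREB driven transcription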
[15] = biological target: Streptavidin (Streptomyces avidinii) (UniProt P22629); test: streptavidin binders on small-molecule microarray, primary screen, artefact control for SMM compound annotation, biophysical, 635/667 nm fluorescence (AID 1147); conditions: streptavidin binding, higher = more signal;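 also: signal reflects streptavidin binding to arrayed compounds as a control protein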
Streptavidin (Streptomyces avidinii), sequence (P22629 whole entry, looked up): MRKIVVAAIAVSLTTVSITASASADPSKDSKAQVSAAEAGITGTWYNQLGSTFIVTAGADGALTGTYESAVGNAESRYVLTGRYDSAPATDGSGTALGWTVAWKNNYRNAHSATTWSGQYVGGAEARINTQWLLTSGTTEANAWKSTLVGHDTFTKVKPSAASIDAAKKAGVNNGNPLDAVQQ

[16] = small-molecule binders of probe aInhba, primary screen, biochemical, small-molecule microarray, 635/667 nm fluorescence (AID 1148); conditions: higher = more signal;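 also: score merges 667nm spot fluorescence with signal-to-noise for antibody binding to printed compounds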
Torsin-1A (Homo sapiens) [17] = biological target: Torsin-1A (Homo sapiens) (UniProt O14656); test: torsin A binders from cell lysate, primary screen, small-molecule microarray, wild-type, 635/667 nm (AID 1149); conditions: COS7 hTOR1A-WT lysate, 635 nm fluorescence, higher = more signal
Torsin-1A (Homo sapiens), sequence (O14656 whole entry, looked up): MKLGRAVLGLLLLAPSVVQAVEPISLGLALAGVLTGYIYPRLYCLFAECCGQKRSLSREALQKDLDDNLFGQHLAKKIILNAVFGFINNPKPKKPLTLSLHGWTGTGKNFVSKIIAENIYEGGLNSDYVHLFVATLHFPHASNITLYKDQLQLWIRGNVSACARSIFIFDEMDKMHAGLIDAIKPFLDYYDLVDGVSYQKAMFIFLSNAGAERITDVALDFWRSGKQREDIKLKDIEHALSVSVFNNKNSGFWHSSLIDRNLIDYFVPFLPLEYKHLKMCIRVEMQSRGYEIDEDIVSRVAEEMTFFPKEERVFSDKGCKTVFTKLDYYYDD

Torsin-1A (Homo sapiens) [18] = biological target: Torsin-1A (Homo sapiens) (UniProt O14656); test: small-molecule binders of mutant TOR1A in lysate, primary screen, cell lysate, small-molecule microarray, COS7 lysate, 635/667 nm fluorescence (AID 1150); conditions: COS7 hTOR1A mutant lysate, 635 nm fluorescence, higher = more signal;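 also: score pools 667 nm emission and signal to noise measuring lysate protein binding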
[19] = test system: Sonic hedgehog protein (Shh); test: small-molecule binders of Shh protein, primary screen, biochemical, small-molecule microarray, 635/667 nm fluorescence (AID 1151); conditions: small-molecule microarray binding, 635 nm fluorescence; higher = more signal;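 also: Shh protein binding to compounds spotted on small-molecule microarray slides; score combines spot fluorescence intensity with signal-to-noise across triplicate slides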

Row | Structure (SMILES) | composite z-score [1] | composite z-score [2] | composite z-score [3] | composite z-score [4] | composite z-score [5] | composite z-score [6] | z-score [7] | composite z-score (Lefty1) | composite z-score [8] | z-score [9] | composite z-score [10] | z-score [11] | z-score [12] | z-score [13] | z-score [14] | composite z-score [15] | composite z-score [16] | composite z-score (Torsin-1A (Homo sapiens) [17]) | composite z-score (Torsin-1A (Homo sapiens) [18]) | composite z-score [19]
1 | CC(=O)n1cc(C(O)C2C=CC3C(=O)N(c4ccccc4)C(=O)C3N2Nc2ccccc2)c2ccccc21 (stereo not given) | 0.917 | 0.663 | 0.0901 | 0.735 | 1.36 | -0.379 | -0.282 | -0.137 | 1.27 | 0.252 (inactive) | 0.689 | -3.34 (inactive) | -0.504 (inactive) | 0.436 (inactive) | -0.507 (inactive) | 0.862 | 0.426 | 0.14 | 1.08 | 0.497
2 | O=C(O)[C@]1(Cc2ccccc2)N=C(c2ccc(OCCCO)cc2)O[C@@H]1c1ccccc1 | 1.03 | -0.0591 | 0.136 | -0.0288 | -0.431 | -0.846 | -0.069 | -0.296 | -0.218 | 0.779 (inactive) | -0.159 | -1.14 (inactive) | 0.534 (inactive) | -0.445 (inactive) | -0.471 (inactive) | -0.423 | -0.119 | -0.639 | -0.411 | -1.78
3 | C=CCOC(=O)[C@H]1[C@@H]2C(=O)O[C@@H](c3ccccc3)[C@@H](c3ccccc3)N2[C@@H](c2ccc(OCCOC(=O)[C@H]3C[C@H]4C(=O)N[C@@H](Cc5ccccc5)C(=O)N4[C@H]3c3ccc(O)cc3)cc2)[C@]12C(=O)Nc1ccc(I)cc12 | 0.951 | 1.14 | 0.665 | 0.565 | 1.32 | 1.29 | -0.395 | 1.69 | 0.958 | -0.649 (inactive) | 0.72 | -0.918 (inactive) | -0.707 (inactive) | 1.09 (inactive) | 0.204 (inactive) | 0.133 | -0.0567 | 0.586 | 0.691 | 2.32
4 | CC(C)OC(=O)CC(=O)CC(O)c1cccc(C#N)c1 (stereo not given) | 0.797 | 0.828 | 0.763 | 0.974 | 0.102 | -0.51 | 0.67 | -0.0714 | 0.841 | 1.2 (inactive) | 0.167 | -2.13 (inactive) | -0.461 (inactive) | -0.63 (inactive) | -0.291 (inactive) | 1.35 | 0.0841 | 0.863 | 1.97 | -0.206
5 | COC(=O)C(CC#Cc1ccc2c(c1)[C@]1(C(=O)N2)[C@H](C(=O)O)[C@H]2C(=O)O[C@H](c3ccccc3)[C@H](c3ccccc3)N2[C@@H]1c1ccccc1OCCO)C(=O)OC | 2.8 | 1.24 | 0.712 | 0.95 | 1.18 | 0.838 | -1.01 | 0.976 | 1.18 | -3.09 (inactive) | 0.193 | -1.66 (inactive) | -0.292 (inactive) | 0.899 (inactive) | 2.92 (inactive) | 0.678 | 0.36 | 1.04 | 0.829 | 1.41
6 | [N-]=[N+]=Nc1ccccc1C[C@]1(C(=O)NCc2ccccc2)N=C(c2ccc(OCCCO)cc2)O[C@H]1c1ccccc1 | 1.93 | 1.24 | 0.0541 | 0.998 | 1.13 | 0.0124 | 0.482 | 0.0213 | 1.12 | -1.34 (inactive) | 0.307 | -3.03 (inactive) | -0.523 (inactive) | -0.585 (inactive) | 1.15 (inactive) | 1.44 | 0.192 | 0.403 | 0.687 | -0.312
7 | COc1cc2c(cc1OC)CN(C(=O)[C@H]1[C@@H]3C(=O)O[C@@H](c4ccccc4)[C@@H](c4ccccc4)N3[C@@H](c3ccc(OCCO)cc3)[C@]13C(=O)Nc1ccc(C#CC4(O)CCCCCC4)cc13)CC2 | 1.91 | 1.21 | -0.109 | 0.819 | 1.46 | 1.38 | -1.42 | 1.35 | 1.18 | -1.15 (inactive) | 0.928 | -0.425 (inactive) | -1.33 (inactive) | -0.438 (inactive) | 0.195 (inactive) | 1.54 | 1.23 | 0.765 | 1.85 | 1.96
8 | CCN(CC)c1ccc(N2CC=CC34O[C@@H]5/C=C\CCC(C)OC(=O)C5[C@H]3C(=O)N(CCO)[C@@H]4C2=O)cc1 (stereo not given in full) | 2.08 | -0.204 | 0.235 | -1.45 | -0.69 | -0.734 | 0.431 | -0.171 | 0.144 | -0.801 (inactive) | -0.442 | -1.33 (inactive) | 0.655 (inactive) | 0.195 (inactive) | -0.295 (inactive) | -0.21 | -0.0774 | -1.12 | -1.25 | 0.414
9 | C=CC[C@@]1(C(=O)O)N=C(c2ccc(OCCCO)cc2)O[C@@H]1c1ccccc1 | 3.53 | 1.15 | 0.3 | -0.184 | -0.759 | -0.893 | 0.959 | -0.726 | 1.27 | -0.171 (inactive) | 1.45 | 0.0076 (inactive) | -0.385 (inactive) | -0.491 (inactive) | -1.2 (inactive) | -1.72 | -0.231 | 4.37 | 4.32 | -0.198
10 | CC(C)(C)OC(=O)CC[C@@]1(C(=O)O)N=C(c2ccc(OCCCO)cc2)O[C@@H]1c1ccccc1 | 1.52 | 0.716 | -0.219 | 0.506 | 0.0761 | -0.228 | -0.161 | -0.643 | -0.0131 | 0.383 (inactive) | -0.181 | -0.97 (inactive) | -0.335 (inactive) | -0.94 (inactive) | -0.374 (inactive) | 0.0425 | 0.0154 | 0.961 | 0.694 | -0.736
